Laboratory results as given in PubChem BioAssay.
For some of these results: Entries with a potency or affinity are not part of this list. Calls of active or inactive are those of the source.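 Rule for the calls, unless noted: active = hit in primary screen, with calcium signal over 5 SD above buffer well mean in both duplicates; inactive = the rest.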

Key:
[1] = tested on: TRPC4 beta (transient receptor potential cation channel C4), mouse; test: activators of mouse TRPC4 channel, confirmation, cell-based, Fluo4 calcium, HEK293 TRPC4beta/mu-opioid, duplicates, 10 µM (AID 2426;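 active = fluorescence ratio normalized to control raised more than 50% in primary screen plus both repeat runs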;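 for activation: percent rise of integrated ratio over buffer wells lacking compound which define 0%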); details: Fluo4 calcium fluorescence, at 10 µM; hits give high values
[2] = tested on: transient receptor potential cation channel C4 beta (TRPC4), mouse; test: activators of mouse TRPC4 channel, confirmation, cell-based, second round, Fluo4, HEK293 TRPC4beta/mu-opioid, 1 µM (AID 2461;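 active = primary screen active and over 50% activation in each of two duplicate runs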;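 for activation: 0% = wells without test compound as baseline of integrated fluorescence ratio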); details: Fluo4 calcium fluorescence, at 1 µM; hits give high values
[3] = tested on: TRPC4 (transient receptor potential cation channel C4 beta), mouse; test: positive allosteric modulators of mouse TRPC4, confirmation, cell-based, second round, Fluo-4, HEK293 TRPC4beta/mu-opioid, 1 µM (AID 2554;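 active = primary screen hit whose fluorescence ratio, in both repeats, exceeds the weak agonist control mean by 3 SD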); details: DAMGO EC20, Fluo-4 calcium flux, at 1 µM; hits give high values
[4] = tested on: TRPC4 beta (transient receptor potential cation channel C4), mouse; test: positive allosteric modulators of mouse TRPC4, confirmation, cell-based, Fluo-4, HEK293 TRPC4beta/mu-opioid (AID 2555;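 active = primary screen hit whose calcium fluorescence ratio, in both repeats, exceeds the weak agonist control mean by 3 SD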); details: DAMGO EC20, Fluo-4 calcium flux, at 10 µM; hits give high values
[5] = biological target: Short transient receptor potential channel 4 (Mus musculus) (UniProt Q9QUQ5); test: inhibitors of mouse TRPC4 channel, confirmation, cell-based, Fluo4, HEK293 TRPC4beta/mu-opioid (AID 2636;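 active = calcium signal cut by more than 3 SD below the full-agonist control yet still positive, in both repeats and the earlier primary screen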); details: DAMGO, Fluo4 calcium flux, at 10 µM; hits give high values
[6] = biological target: Short transient receptor potential channel 4 (Mus musculus) (UniProt Q9QUQ5); test: inhibitors of mouse TRPC4 channel, confirmation, cell-based, second round, Fluo4, HEK293 TRPC4beta/mu-opioid, 1 µM (AID 2637;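 active = calcium signal ratio cut to more than 3 SD under the fully stimulated control mean yet still positive, in both repeats and the primary screen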); details: Fluo4 calcium flux, DAMGO, at 1 µM; hits give high values
[7] = biological target: Short transient receptor potential channel 4 (Mus musculus) (UniProt Q9QUQ5); test: TRPC4 positive allosteric modulators, dose response, cell-based, HEK293 TRPC4/mu-opioid, Fluo-4 calcium, EC20 DAMGO (AID 434941;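 active = earlier screen potentiator hit that boosts the TRPC4 ion channel at some dose, with a dose response; inactive = no potentiation, no dose response, or not a prior hit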;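 note: calcium entry triggered by an EC20 dose of DAMGO at the co-expressed mu-opioid receptor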)
[8] = biological target: Short transient receptor potential channel 4 (Mus musculus) (UniProt Q9QUQ5); test: mouse TRPC4 channel inhibitors, dose response, cell-based, HEK293 TRPC4/mu-opioid, Fluo-4 calcium (AID 434942;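 active = primary screen inhibitor hit that blocks the TRPC4 channel at some tested dose, yielding a dose curve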)
[9] = biological target: Short transient receptor potential channel 6 (Mus musculus) (UniProt Q61143); test: inhibition of mouse TRPC6 channel, confirmation, selectivity assay for TRPC4 inhibitor project, cell-based, HEK293, membrane potential dye, duplicate (AID 434948;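 active = active in primary screen and both duplicates, each dropping signal beyond three positive-control SD with fluorescence still positive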); details: HEK293 TRPC6, membrane potential dye fluorescence, at 10 µM, stimulated with maximal-effect acetylcholine; hits give high values
[10] = biological target: Short transient receptor potential channel 6 (Mus musculus) (UniProt Q61143); test: activation of mouse TRPC6 channel, confirmation, selectivity assay for TRPC4 activator project, cell-based, HEK293, membrane potential dye, duplicate (AID 434950;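 active = membrane potential signal rise above negative control mean plus 3 SD in both duplicates, also active in the earlier TRPC4 screen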;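 for activation: 0% = buffer only wells and 100% = acetylcholine maximal-effect wells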); details: HEK293 TRPC6, membrane potential fluorescence, at 10 µM; hits give high values
[11] = biological target: Short transient receptor potential channel 6 (Mus musculus) (UniProt Q61143); test: TRPC6 potentiation by TRPC4 potentiator hits, confirmation, selectivity assay for TRPC4 potentiator project, HEK293 cells, membrane potential dye, duplicate (AID 434952;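 active = compound raising the membrane signal above positive-control mean plus 3 SD in both repeats, and a primary screen hit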); details: HEK293 TRPC6, membrane potential dye fluorescence, at 10 µM, maximal acetylcholine added after compound; hits give high values
[12] = biological target: Short transient receptor potential channel 4 (Mus musculus) (UniProt Q9QUQ5); test: calcium flux activators in TRPC4/5HT1a cells, counter-screen for TRPC4 activator project, cell-based, second counter screen, HEK293 TRPC4/5HT1a, Fluo-4 (AID 434977;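 active = calcium signal rise above buffer-control mean plus 5 SD in both duplicates, and also a hit in the primary screen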;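 for activation: plate controls were assay buffer for no effect and maximal serotonin response for full effect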); details: Fluo-4 calcium flux, at 10 µM; hits give high values
[13] = calcium flux inhibitors in TRPC4/5HT1a cells, confirmation, counter-screen for TRPC4 inhibitor project, cell-based, second counter screen, HEK293 TRPC4/5HT1a, Fluo-4 (AID 434978;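 active = primary screen active whose calcium signal fell more than 3 SD beyond the full-serotonin control mean in both duplicate plates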;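 note: serotonin given first at submaximal then at maximal dose after compound preincubation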); details: Fluo-4 calcium flux, at 10 µM, serotonin added to trigger calcium flux; hits give high values
[14] = tested on: TRPC4 (mouse), co-expressed with 5HT1a in HEK293; test: calcium flux potentiators in TRPC4/5HT1a cells, confirmation, counter-screen for TRPC4 potentiator project, cell-based, second counter screen, HEK293 TRPC4/5HT1a, Fluo-4 (AID 434979;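 active = signal rise over 3 SD above mean of control wells given weak agonist, in both repeats and first screen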); details: Fluo-4 calcium flux, at 10 µM, serotonin added at its EC20 dose; hits give high values
[15] = calcium flux activation in mu-opioid HEK293 cells, confirmation, counter-screen for TRPC4 activator project, cell-based, HEK293 mu-opioid receptor line (AID 449723); details: Fluo-4 calcium fluorescence, at 10 µM; hits give high values;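 note: counter screen cells carry the mu-opioid receptor alone and lack TRPC4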
[16] = calcium flux enhancement in mu-opioid HEK293 cells, confirmation, counter-screen for TRPC4 allosteric potentiator project, cell-based, HEK293 mu-opioid receptor line (AID 449724;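 active = calcium signal rise more than 3 SD above the low-dose agonist control mean, in both duplicate plates and the primary screen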); details: Fluo-4 calcium flux, at 10 µM, compound added before EC20 DAMGO stimulus; hits give high values

Chain of Short transient receptor potential channel 6 (Mus musculus) (Q61143 whole entry, looked up): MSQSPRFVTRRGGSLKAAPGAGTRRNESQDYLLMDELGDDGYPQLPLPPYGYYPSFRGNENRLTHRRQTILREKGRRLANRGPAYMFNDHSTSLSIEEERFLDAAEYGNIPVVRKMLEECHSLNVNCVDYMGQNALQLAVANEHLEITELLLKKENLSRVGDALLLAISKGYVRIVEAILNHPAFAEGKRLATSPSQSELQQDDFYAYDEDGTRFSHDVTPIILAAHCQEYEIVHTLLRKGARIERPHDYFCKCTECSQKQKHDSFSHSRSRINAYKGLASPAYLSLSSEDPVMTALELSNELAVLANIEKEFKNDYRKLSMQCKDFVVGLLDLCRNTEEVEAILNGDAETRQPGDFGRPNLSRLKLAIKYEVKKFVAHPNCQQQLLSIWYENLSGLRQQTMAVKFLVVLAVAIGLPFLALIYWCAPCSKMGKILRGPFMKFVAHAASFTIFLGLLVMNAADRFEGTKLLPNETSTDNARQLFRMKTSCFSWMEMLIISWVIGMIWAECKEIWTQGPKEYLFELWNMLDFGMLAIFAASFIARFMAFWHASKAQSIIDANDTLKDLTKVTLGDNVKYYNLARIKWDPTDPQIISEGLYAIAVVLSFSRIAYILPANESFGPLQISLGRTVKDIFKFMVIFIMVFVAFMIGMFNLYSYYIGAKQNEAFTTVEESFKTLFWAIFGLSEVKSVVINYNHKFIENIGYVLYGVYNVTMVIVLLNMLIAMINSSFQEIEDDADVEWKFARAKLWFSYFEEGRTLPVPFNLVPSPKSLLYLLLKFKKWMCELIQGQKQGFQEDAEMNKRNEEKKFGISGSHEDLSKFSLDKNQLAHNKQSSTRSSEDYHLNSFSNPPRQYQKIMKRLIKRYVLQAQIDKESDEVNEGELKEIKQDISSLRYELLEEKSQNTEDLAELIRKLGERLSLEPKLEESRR
Chain of Short transient receptor potential channel 4 (Mus musculus) (Q9QUQ5 whole entry, looked up): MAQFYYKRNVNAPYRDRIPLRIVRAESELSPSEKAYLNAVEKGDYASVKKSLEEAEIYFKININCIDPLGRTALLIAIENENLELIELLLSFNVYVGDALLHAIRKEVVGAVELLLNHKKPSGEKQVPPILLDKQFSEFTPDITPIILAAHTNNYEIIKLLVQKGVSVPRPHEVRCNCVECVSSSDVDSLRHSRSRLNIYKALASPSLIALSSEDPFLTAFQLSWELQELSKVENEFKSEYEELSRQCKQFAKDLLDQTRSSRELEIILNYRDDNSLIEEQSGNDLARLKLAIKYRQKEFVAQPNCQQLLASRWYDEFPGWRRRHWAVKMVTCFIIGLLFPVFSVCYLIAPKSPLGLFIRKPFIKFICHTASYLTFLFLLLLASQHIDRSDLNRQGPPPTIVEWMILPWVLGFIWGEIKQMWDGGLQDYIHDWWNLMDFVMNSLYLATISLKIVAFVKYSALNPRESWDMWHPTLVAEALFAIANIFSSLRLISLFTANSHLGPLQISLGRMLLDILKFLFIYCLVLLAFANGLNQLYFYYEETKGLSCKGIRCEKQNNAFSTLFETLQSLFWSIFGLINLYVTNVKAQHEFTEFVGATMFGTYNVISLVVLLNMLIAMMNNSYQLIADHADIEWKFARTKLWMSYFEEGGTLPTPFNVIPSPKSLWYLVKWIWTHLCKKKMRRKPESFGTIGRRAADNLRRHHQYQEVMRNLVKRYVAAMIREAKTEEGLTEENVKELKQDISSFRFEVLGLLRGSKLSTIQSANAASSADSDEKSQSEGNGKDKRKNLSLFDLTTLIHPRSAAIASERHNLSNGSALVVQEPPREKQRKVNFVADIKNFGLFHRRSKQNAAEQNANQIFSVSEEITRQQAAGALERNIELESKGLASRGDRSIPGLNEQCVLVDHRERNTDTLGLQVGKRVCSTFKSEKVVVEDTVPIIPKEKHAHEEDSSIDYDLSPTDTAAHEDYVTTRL

O=[N+]([O-])c1cc(C(F)(F)F)ccc1N1CCCNCC1
active: activation [1] 77% | potentiation [3] 21% | potentiation [4] 26% | activation [12] 30.2% | potentiation [14] 30.6%
inactive: outcome [2] | outcome [5] | outcome [6] | outcome [7] | outcome [8] | outcome [9] | outcome [10] | outcome [11] | outcome [13] | outcome [15] | outcome [16]

COc1ccc(C(CNCC(O)COc2c(C)ccc(C)c2C)N(C)C)cc1 (centres undefined)
active: activation [10] 79%
inactive: outcome [1] | outcome [2] | outcome [3] | outcome [4] | outcome [5] | outcome [6] | outcome [7] | outcome [8] | outcome [9] | outcome [11] | outcome [12] | outcome [13] | outcome [14] | outcome [15] | outcome [16]

Cc1ccc(C)c(NC(=S)NCC(c2ccccc2)N(C)C)c1 (centres undefined)
inactive: outcome [3] | outcome [4] | outcome [5] | outcome [6] | outcome [7] | outcome [8] | outcome [9] | outcome [11] | outcome [13] | outcome [14] | outcome [15] | outcome [16]
active: activation [1] 260% | activation [2] 127% | activation [10] 49% | activation [12] 93.2%

Cc1cccc(OCCC(=O)NCC(c2ccccc2)N(C)C)c1 (centres undefined)
inactive: outcome [1] | outcome [2] | outcome [3] | outcome [4] | outcome [5] | outcome [6] | outcome [7] | outcome [8] | outcome [9] | outcome [11] | outcome [12] | outcome [13] | outcome [14] | outcome [15] | outcome [16]
active: activation [10] 52%

CCOC(=O)C1(CC2CC2)CCN(Cc2cnc(-c3ccccc3C)nc2)CC1
active: activation [10] 59.5%
inactive: outcome [1] | outcome [2] | outcome [3] | outcome [4] | outcome [5] | outcome [6] | outcome [7] | outcome [8] | outcome [9] | outcome [11] | outcome [12] | outcome [13] | outcome [14] | outcome [15] | outcome [16]

O=C(NC1CCN(Cc2ccccc2)CC1)C12CC3CC(CC(C3)C1)C2
active: activation [1] 166% | activation [10] 54% | activation [12] 61.6%
inactive: outcome [2] | outcome [3] | outcome [4] | outcome [5] | outcome [6] | outcome [7] | outcome [8] | outcome [9] | outcome [11] | outcome [13] | outcome [14] | outcome [15] | outcome [16]

CCOC(=O)C1(Cc2cccc(F)c2)CCN(Cc2cnn(CC)c2)CC1
active: activation [1] 118% | activation [2] 92% | activation [10] 51.5%
inactive: outcome [3] | outcome [4] | outcome [5] | outcome [6] | outcome [7] | outcome [8] | outcome [9] | outcome [11] | outcome [12] | outcome [13] | outcome [14] | outcome [15] | outcome [16]

CCCCC(=O)NC(=S)NNC(=O)c1ccc(Cl)cc1Cl
active: activation [1] 196% | activation [10] 31.5% | activation [12] 76.5% | activation [15] 43.7%
inactive: outcome [2] | outcome [3] | outcome [4] | outcome [5] | outcome [6] | outcome [7] | outcome [8] | outcome [9] | outcome [11] | outcome [13] | outcome [14] | outcome [16]

CCCN(CCC)CCNC(=O)CCC(=O)Nc1ccc2nc(N3CCOCC3)cc(C)c2c1
inactive: outcome [3] | outcome [4] | outcome [5] | outcome [6] | outcome [7] | outcome [8] | outcome [9] | outcome [10] | outcome [11] | outcome [13] | outcome [14] | outcome [15] | outcome [16]
active: activation [1] 99% | activation [2] 67% | activation [12] 35.6%

CC(C)Cc1ccc(CN2CCCC(NC(=O)CCn3cnnn3)C2)cc1 (centres undefined)
inactive: outcome [2] | outcome [3] | outcome [4] | outcome [5] | outcome [6] | outcome [7] | outcome [8] | outcome [9] | outcome [10] | outcome [11] | outcome [13] | outcome [14] | outcome [15] | outcome [16]
active: activation [1] 111% | activation [12] 27.9%

CCOC(=O)C1(CCOc2ccccc2)CCN(Cc2cc(OC)ccc2OC)CC1
active: activation [1] 68% | activation [10] 118%
inactive: outcome [2] | outcome [3] | outcome [4] | outcome [5] | outcome [6] | outcome [7] | outcome [8] | outcome [9] | outcome [11] | outcome [12] | outcome [13] | outcome [14] | outcome [15] | outcome [16]

Cn1c2ccccc2c(=O)c2c(=O)n(C3CCCCC3)c(-c3ccco3)nc21
active: activation [15] 68.6%
inactive: outcome [1] | outcome [2] | outcome [3] | outcome [4] | outcome [5] | outcome [6] | outcome [7] | outcome [8] | outcome [9] | outcome [10] | outcome [11] | outcome [12] | outcome [13] | outcome [14] | outcome [16]

COC(=O)NCC(c1ccc2c(c1)OCO2)N1CCN(c2ccccc2)CC1 (centres undefined)
inactive: outcome [3] | outcome [4] | outcome [5] | outcome [6] | outcome [7] | outcome [8] | outcome [9] | outcome [11] | outcome [12] | outcome [13] | outcome [14] | outcome [15] | outcome [16]
active: activation [1] 201% | activation [2] 99% | activation [10] 33%

COc1ccc(-n2c3c(cc(C(=O)NNc4ccccc4)c2=O)C(=O)CC(C)(C)C3)cc1
active: activation [1] 104%
inactive: outcome [2] | outcome [3] | outcome [4] | outcome [5] | outcome [6] | outcome [7] | outcome [8] | outcome [9] | outcome [10] | outcome [11] | outcome [12] | outcome [13] | outcome [14] | outcome [15] | outcome [16]

COc1ccc(C(CNC(=O)C(Cc2ccccc2)NC(N)=O)N(C)C)cc1 (centres undefined)
active: activation [1] 92% | activation [2] 90% | activation [10] 32%
inactive: outcome [3] | outcome [4] | outcome [5] | outcome [6] | outcome [7] | outcome [8] | outcome [9] | outcome [11] | outcome [12] | outcome [13] | outcome [14] | outcome [15] | outcome [16]

CC12CCCCN1CCCc1c2[nH]c2ccccc12 (centres undefined)
active: activation [10] 35% | activation [12] 8.77%
inactive: outcome [1] | outcome [2] | outcome [3] | outcome [4] | outcome [5] | outcome [6] | outcome [7] | outcome [8] | outcome [9] | outcome [11] | outcome [13] | outcome [14] | outcome [15] | outcome [16]

CN(C)CCCN(C(=O)c1ccc(Cl)s1)c1nc2cc3c(cc2s1)OCO3
active: activation [1] 63%
inactive: outcome [2] | outcome [3] | outcome [4] | outcome [5] | outcome [6] | outcome [7] | outcome [8] | outcome [9] | outcome [10] | outcome [11] | outcome [12] | outcome [13] | outcome [14] | outcome [15] | outcome [16]

CN(C)c1ccc(C(CNC(=O)Cc2cccc3ccccc23)N(C)C)cc1 (centres undefined)
inactive: outcome [2] | outcome [3] | outcome [4] | outcome [5] | outcome [6] | outcome [7] | outcome [8] | outcome [9] | outcome [10] | outcome [11] | outcome [12] | outcome [13] | outcome [14] | outcome [15] | outcome [16]
active: activation [1] 102%

COc1cc(OC)cc(C(=O)NC(=S)NNC(=O)Cc2cccs2)c1
inactive: outcome [2] | outcome [3] | outcome [4] | outcome [5] | outcome [6] | outcome [7] | outcome [8] | outcome [9] | outcome [10] | outcome [11] | outcome [13] | outcome [14] | outcome [16]
active: activation [1] 101% | activation [12] 58.2% | activation [15] 20.6%
